# High-throughput results: PubChem BioAssay, National Center for Advancing Translational Sciences (NCATS)
# Sm TGR block – blocks Schistosoma mansoni thioredoxin glutathione reductase | Q962Y6 | purified TGR, DTNB reduction, TNB absorbance 405 nm | Potency, µM (titrated, usually from 114 µM), inactives show at the top dose activity change, negative = inhibition, usual class: inhibitors | actives 3% (n = 360,000) | AID 485364; note: % is set by controls: 0 for no effect and ±100 for the full control effect; nearly all actives have a fitted effect of over 60% in size
#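 Kinetic colorimetric format: TGR-catalysed, NADPH-driven DTNB reduction monitored via TNB absorbance. Enzyme dispensed at 20 nM; compound exposure 15 min at room temperature before reaction start.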
# Pf growth 96h – inhibits malaria parasite growth, 96 h | AID 504834 | P. falciparum luciferase reporter growth, 96 h | Potency, µM (doses to about 28.7 µM), for inactives: top-dose activity change, negative = inhibition, usual class: inhibitors | actives 6.9% (n = 320,000); note: % is set by controls: 0 for no effect and ±100 for the full control effect
#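 P. falciparum expressing integrated firefly luciferase, in erythrocytes at 2% hematocrit, 0.05% parasitemia, incubated with compounds 96 h at 37 C, 5% CO2. Growth inhibition read as loss of luminescence; two-generation exposure targets delayed-death apicoplast inhibitors.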
# Pf growth 48h – inhibits P. falciparum growth in the first generation, 48 h. Potency, µM (titrated, usually from 28.7 µM), for the others: at the highest dose activity change, negative = inhibition, hits mostly inhibitors. actives 5.9% (n = 310,000). AID 504832. P. falciparum luciferase growth in erythrocytes, 48 h; note: % is set by controls: 0 for no effect and ±100 for the full control effect
#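 A one-generation exposure of luciferase-tagged malaria parasites in RPMI 1640/Albumax erythrocyte culture, 37 C and 5% CO2. Inhibition is inferred from decreased luminescence after adding detection reagent.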
# AMA1-RON2 inh – disrupts binding of P. falciparum AMA1 to RON2 | AlphaScreen AMA1-biotinylated RON2 peptide binding | Potency, µM (doses to about 58.2 µM), without a hit: at the highest dose activity change, negative = inhibition, hits mostly inhibitors | actives 0.2% (n = 360,000);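 note: 0% = vehicle wells and -100% = peptide control; nearly all actives have a fitted effect of over 45% in size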
#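 AMA1 (3D7) with his tag at 25 nM final met compounds first, then biotinylated RON2 peptide at 25 nM; detection used donor plus acceptor beads, 10 µg/mL apiece, read by AlphaScreen after 30 min at room temperature.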
# NS1 inh – inhibitors of influenza NS1 protein function; actives 0.4% (n = 270,000); AID 2326; Potency, µM (highest dose often 46.1 µM), inactives show at the top dose activity, positive = more growth; calls by dose curve; note: actives are rising curves; nearly all actives have a fitted effect of over 50% in size
#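 OD600 was taken as the measure of yeast growth restored by compound in an NS1-expressing S. cerevisiae strain. Cells had been washed out of glucose medium and diluted 1:100 into galactose -URA medium, pH 6.0.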
# * marks the source's active call; other numbers are inactive results; ? = inconclusive; · = no result given; [ ] = dose if it differs, or a comment. Only some compounds are listed: those with a hit (about 11% of all), similar ones and a draw of the others. Unless noted, calls come from the whole dose curve; as a rule, active = well fitted curve in the direction sought with a large enough effect; inconclusive = small, poorly fitted or top-dose-only effect, or another doubt; inactive = no such curve, though single readings can be large; an effect the other way counts as inactive or inconclusive. Potency is the fitted concentration of half-maximal effect.
SMILES,Sm TGR block,Pf growth 96h,Pf growth 48h,AMA1-RON2 inh,NS1 inh
Cc1ccc(N=Cc2c(O)n(-c3cc(Cl)ccc3N3CCOCC3)c(=O)c3ccccc23)cc1C,7%,·,2.6µM*,-7%,22%
Cc1ccc(C)c(OCCn2cc(/C=C(\C#N)C(=O)NCC3CCCO3)c3ccccc32)c1 (stereo not given),-9%,1.7µM*,2.6µM*,-15%,?
CC(=O)N[C@@H](Cc1ccc(O)cc1)CN1C(N)=NC[C@@H]1CC(C)C,-11%,21%,15%,21%,-5%
C[C@]12CC[C@H]3c4ccc(O)cc4CC[C@@H]3[C@H]1CC[C@@H]2OC(=O)CCC1CCCC1,·,13µM*,17µM*,·,-14%
COc1cc(C(=O)Nc2ccn(C)n2)ccc1OC(F)F,-2%,88%,71%,-1%,·
COc1ccccc1N1CCN(Cc2nc(-c3ccc(F)cc3)oc2C)CC1,0%,?,?,-13%,-6%
CC1=C(CCN2CCN(C(C)C)C(CCO)C2)C(C)(C)CCC1 (stereo not given),2%,?,?,-12%,-2%
Cc1ccc(Cn2ccsc2=NC(=O)COC(=O)c2ccc(NC(=O)CC#N)cc2)cc1,-4%,10µM*,13µM*,11%,·
N[C@@H](CO)c1cn([C@@H](Cc2cc3ccccc3[nH]2)C(=O)N2CCNCC2)nn1,-20%,64%,53%,37%,-2%
Cc1cc(C)cc(C(=O)N2CCCCC2)c1,·,·,·,-5%,·
CCOC(=O)c1[nH]nc2c1C(=O)N(CC)C2=O,11%,71%,20%,2%,-6%
CCOC(=O)C(CCCCC(NC(C)=O)(C(=O)OCC)C(=O)OCC)(NC(C)=O)C(=O)OCC,-1%,31%,9%,0%,2%
CCOC(=O)N1CCN(CCCc2ccccc2)CC1,0%,3%,0%,2%,8%
COc1ccc2c(c1)OC[C@H]1[C@H]2N2C(=O)CN(Cc3ccc(F)cc3)C(=O)[C@@]2(C)[C@H]1c1ccccc1,1%,?,?,-18%,·
N=c1c2c(n(Cc3cccc(Cl)c3)c3c1CCC3)CCCC2,-3%,-107%,0.26µM*,-4%,-4%
C/C=C/c1ccc(OCCCNC(C)CC)c(OC)c1 (stereo not given),-8%,6%,·,20µM*,1%
CC(=O)Oc1ccc(N2C(=O)CCC2=O)cc1,2%,-12%,23%,20%,-1%
COc1ccc(C)cc1NC(=O)C1CCCN(S(=O)(=O)c2cnc[nH]2)C1 (stereo not given),-6%,12µM*,·,-10%,-5%
Cc1ccc(-c2cc(C(=O)Nc3nccs3)c3ccccc3n2)c(C)c1,-11%,1.3µM*,?,8%[2.32 µM],-4%
O=C(O)c1ccc(NC2=C(N3CCOCC3)C(=O)c3ccccc3C2=O)cc1,?,-5%,-12%,15%,8%
CC(C(=O)Nc1ccc(S(=O)(=O)N2CCCC2)cc1)N1CCc2ccccc2C1 (stereo not given),-2%,?,12µM*,?,·
CN(CC(=O)Nc1ccc(Cl)c(C(F)(F)F)c1)C(=O)c1cc(-c2ccncc2)nc2ccccc12,12%,?,13µM*,0%,·
Cc1cc2oc(=O)cc(CN3CCN(c4ccc(Cl)c(Cl)c4)CC3)c2cc1Cl,·,·,·,19%,·
CCN(CC)C1CC(=O)N(c2cccc(Cl)c2)C1=O (stereo not given),4µM*,-8%,53%,-2%,-126%
COc1ccccc1NC(=O)NNC(=O)COc1ccc2ccccc2c1,2%,-8%,7%,126%,-2%
SMILES,Sm TGR block,Pf growth 96h,Pf growth 48h,AMA1-RON2 inh,NS1 inh
Oc1ccc(Cl)cc1CNc1ccccn1,2%,10µM*,?,-3%,-16%
CC(C)C(=O)Nc1cccc(S(=O)(=O)NC2=NCCC2)c1,·,·,·,-6%,·
CC1CN(CC(O)COC(c2ccc(Cl)cc2)c2ccc(Cl)cc2)CC(C)O1 (stereo not given),-4%,?,3.7µM*,2%,-22%
CCOc1ccc(C2=NC(c3cccs3)=Nc3ccc(C(C)C)cc3N2)cc1,1%,·,·,·,·
Cc1ccccc1S(=O)(=O)Cc1ccc(C(=O)NCCCN2CCCC(C)C2)o1 (stereo not given),?,2.3µM*,-2%,9%,4%
CCOc1ccccc1NC(=O)C1C2C=CC(O2)C1C(=O)O (stereo not given),20µM*,42%,7%,-7%,0%
O=C(NCCc1ccccc1)C1CCCN(S(=O)(=O)c2cccnc2)C1 (stereo not given),28%,11%,-4%,21%,-4%
CCCCCCC(=O)Nc1nc(C)c(-c2csc(Nc3ccc(Cl)cc3)n2)s1,10%,2.9µM*,10µM*,10%,18%
O=[N+]([O-])c1ccc(Cl)c(S(=O)(=O)n2ccnc2)c1,0%,-5%,2.9µM*,-15%,-4%
CCOC(=O)c1cc2ccccc2n1C1CCN(C)CC1,·,·,·,-1%,·
Cc1ccc(SCCNC(=O)c2ccc(C)c([N+](=O)[O-])c2)cc1,18%,-21%,-17%,-12%,-41%
O=C(CCCn1ncn2c(cc3occc32)c1=O)NCc1cccc(Cl)c1,-7%,?,?,5%,-16%
Cc1ccc(C(=O)Nc2ccc3oc(-c4ccncc4)nc3c2)c(Cl)c1,6%,·,·,·,·
C[C@@H]1CN([C@H](C)CO)C(=O)CCCn2nncc2CO[C@H]1CN(C)S(=O)(=O)c1ccc2c(c1)OCCCO2,·,·,·,-7%,·
CC(=O)Oc1cccc2c1C(=O)c1c(OC(C)=O)cc(C(=O)O)cc1C2=O,2%,0%,3%,4%,-37%
Cc1ccc(Cn2nnc3c(=O)n(Cc4cc(C)ccc4C)cnc32)cc1,-2%,1.5µM*,?,0%,3%
Cc1cc(C(=O)NNS(=O)(=O)c2cccc(Cl)c2)nn1C(C)(C)C,6%,23%,19%,0%,0%
Cc1cccnc1NC(=O)c1cccc(S(=O)(=O)N2CCCc3ccccc32)c1,2%,?,?,33%,4%
CSC1=NCCN1C(=O)C12CC3CC(CC(C3)C1)C2,-7%,?,9.3µM*,5%,·
COc1ccc(S(=O)(=O)N2N=C(c3cccc(NS(C)(=O)=O)c3)CC2c2ccco2)cc1 (stereo not given),22µM*,13µM*,-11%,0%,11%
Cc1ccc2cc(CN(CCN3CCCC3)C(=O)Nc3ccc(F)cc3)c(=O)[nH]c2c1C,-23%,-11%,13µM*,-10%,?
CC(=O)c1cccc(NC(=O)CCc2nnc3ccc(NCc4ccc5c(c4)OCO5)nn23)c1,3%,?,-6%,-4%,-1%
O=C(CNC(=O)c1ccc(N2C(=O)c3ccccc3C2=O)cc1)OCC(=O)c1ccccc1,-11%,52%,-3%,-4%,8%
Cc1ccc(C(=O)NCCNc2ncc(C(F)(F)F)cc2Cl)cc1[N+](=O)[O-],8%,7.4µM*,?,3%,3%
COc1cccc(CNC(=O)CCCn2ncn3c(cc4occc43)c2=O)c1,-12%,4.7µM*,?,2%,-4%
O=C(CCc1ccc(S(=O)(=O)N2CCOCC2)cc1)Nc1nc(COc2ccccc2)cs1,-6%,·,12µM*,-6%,-1%
